This is an account of results in PubChem BioAssay.

In test [1] the target is Albumin (Bos taurus) (UniProt P02769). The experiment in a line: compounds binding labelled BSA control protein – biochemical, small-molecule microarray, Alexa647 label, 635/667 nm fluorescence, artefact control for SMM control protein annotation, profiling panel (AID 1118).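 Note: score merges 667 nm emission intensity and signal-to-noise per printed compound spot.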 Conditions: BSA-A647 binding, fluorescence 635 nm, higher = more signal.
A short description of test [2]: probe aXIP binding to arrayed compounds – biochemical, NeuroSMM set, 635/667 nm fluorescence, primary screen (AID 1119).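 Note: probe is the protein aXip251-270 applied at 1 µg/mL to compound-printed slides; binding of probe to printed compounds measured as 667 nm fluorescence plus signal to noise.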 Conditions: small-molecule microarray, higher = more signal, called active from +8 up or from −8 down.
Test [3] in a line: probe aNOTCH3 binding on compound microarray – biochemical, small-molecule microarray, 635/667 nm fluorescence, primary screen (AID 1120).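 Note: probe is a biotin-tagged antibody raised against NOTCH3 rather than NOTCH3 protein; score merges spot fluorescence near 667 nm with spot signal to noise.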 Conditions: higher = more signal.
Test [4] can be described thus: probe aNOTCH2 binding on compound microarray – biochemical, small-molecule microarray, 635/667 nm fluorescence, primary screen (AID 1121).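 Note: score merges feature fluorescence read at 667 nm with its signal to noise.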 The following applies: higher = more signal.
The target of test [5] is Carbonic anhydrase 2 (Homo sapiens) (UniProt P00918). The test is described as follows: compounds binding carbonic anhydrase 2 – biochemical, small-molecule microarray, Alexa647-labelled CAII, profiling panel (AID 1122). The following applies: CAII-A647 binding fluorescence, higher = more signal.
Test [6] is described as follows: COS7 lysate on small-molecule microarray, probe aHis, 635 nm (AID 1123).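 Note: z-score combines 667nm fluorescence intensity with signal-to-noise per printed compound spot.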 The following applies: COS7 cell lysate, fluorescence, higher = more signal.
Test [7] in a line: probe aLAP1 signal on lysate-treated microarray – cell lysate, small-molecule microarray, COS7 lysate, primary screen (AID 1124).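 Note: lysate comes from COS7 cells expressing LAP1 and is applied at 0.3 µg/mL; score merges spot fluorescence near 667 nm with signal-to-noise over triplicate slides.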 The following applies: probe aLAP1, fluorescence, higher = more signal.
Test [8] concerns Sam68 (KHDRBS1). The test is described as follows: compounds binding KHDRBS1 protein – biochemical, small-molecule microarray, 635 nm fluorescence, primary screen (AID 1125).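 Note: score merges 667 nm channel intensity with signal to noise over triplicate slides.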 Conditions: higher = more signal.
Test [9] has as its system Chordin-like protein 2 (CHRDL2). The test is described as follows: compounds binding chordin-like 2 – biochemical, small-molecule microarray, 635 nm fluorescence, primary screen (AID 1126).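 Note: printed compound slides probed with Chrdl2 protein at 4 µg/mL for 1 h at 4 C; score merges 667 nm emission intensity with signal to noise over three replicate slides.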 The following applies: fluorescence 635 nm, higher = more signal.
For test [10], the target named is Concanavalin-A (Canavalia ensiformis) (UniProt P02866). The experiment in a line: compounds binding concanavalin A lectin – biochemical, small-molecule microarray, Alexa647 label, 635 nm, artefact control for SMM control protein annotation, primary screen (AID 1127).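 Note: z combines 667 nm emission intensity with signal-to-noise across three replicate slides.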 The following applies: ConA-A647 binding fluorescence, higher = more signal.
Test [11] is described as follows: compounds binding Alexa647 anti-His antibody – biochemical, small-molecule microarray, 635 nm fluorescence, artefact control for SMM control protein annotation, primary screen (AID 1128).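 Note: score merges feature fluorescence with signal-to-noise for each printed compound spot.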 Conditions: higher = more signal.
Test [12] concerns Human papillomavirus type 1a E7 protein (residues 1-88). The test is described as follows: HPV1a E7 small-molecule binders, primary screen, biochemical, small-molecule microarray, residues 1-88, 635 nm (AID 1129). The following applies: small-molecule microarray binding, fluorescence 635 nm; higher = more signal.
In test [13] the target is Focal adhesion kinase 1 (Homo sapiens) (UniProt Q05397). The experiment in a line: PTK2 protein binding on printed compound slides – biochemical, small-molecule microarray, 635/667 nm fluorescence, BSA, DTT, primary screen (AID 1130).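 Note: composite of spot emission at 667 nm and signal to noise over triplicate slides.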 Conditions: 635 nm fluorescence, higher = more signal.
For test [14], the system named is Fibrinogen (Alexa647-labelled). The experiment in a line: Alexa647-fibrinogen binding to printed small molecules – biochemical, small-molecule microarray, 635/667 nm fluorescence, artefact control for SMM control-protein annotation, profiling panel (AID 1131).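 Note: z-score merges 667 nm fluorescence with per-spot signal-to-noise over triplicate slides.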 The following applies: fibrinogen-A647 binding fluorescence, higher = more signal.
Test [15] deals with Follistatin (Homo sapiens) (UniProt P19883). The experiment in a line: FST protein binding to printed compounds – biochemical, small-molecule microarray, 635/667 nm fluorescence, primary screen (AID 1132). The following applies: 635 nm fluorescence, higher = more signal.
The target of test [16] is Fibroblast growth factor 2 (Homo sapiens) (UniProt P09038). The experiment in a line: basic fibroblast growth factor binding to printed compounds – biochemical, small-molecule microarray, 635/667 nm fluorescence, primary screen (AID 1133). The following applies: FGF2, fluorescence 635/667, higher = more signal.
The nature of test [17]: JC-1 mitochondrial potential readout, lung cancer cells – cell-based, A549, JC-1 fluorescence, basal, 24 h, 100 nL, profiling panel (AID 1138).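 Note: A549 lung adenocarcinoma cells under basal conditions with no added stimulus; test concentration not given here.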 Conditions: higher = more signal.
Test [18] deals with Lefty1. The test is described as follows: Lefty1 protein binding to printed compounds – biochemical, small-molecule microarray, 635/667 nm fluorescence, primary screen (AID 1139). Conditions: fluorescence 635/667, higher = more signal.
For test [19], the system named is wheat germ agglutinin (Triticum aestivum), Alexa647-labelled. The test is described as follows: Alexa647-WGA lectin binding to printed small molecules – biochemical, small-molecule microarray, 635/667 nm fluorescence, artefact control for SMM control-protein annotation, profiling panel (AID 1140).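 Note: score merges 667 nm feature emission with signal to noise over triplicate slides.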 The following applies: WGA-A647 binding, 635 nm fluorescence, higher = more signal.

Test [20] deals with Luciferin 4-monooxygenase (Photinus pyralis) (UniProt P08659). The experiment in a line: inhibition of purified Photinus pyralis luciferase – biochemical, luminescence, purified enzyme, 2006 set, primary screen (AID 1141).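 Note: cell-free assay with purified firefly luciferase at 100 ng per well in PBS; test concentration not given here.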 The following applies: purified firefly luciferase, SteadyGlo luminescence, 30 min; higher = more signal, called active from +8 up or from −8 down.

The structures appear in SMILES notation. Activity calls are given as the source filed them.

Chain of Focal adhesion kinase 1 (Homo sapiens) (Q05397 whole entry, looked up): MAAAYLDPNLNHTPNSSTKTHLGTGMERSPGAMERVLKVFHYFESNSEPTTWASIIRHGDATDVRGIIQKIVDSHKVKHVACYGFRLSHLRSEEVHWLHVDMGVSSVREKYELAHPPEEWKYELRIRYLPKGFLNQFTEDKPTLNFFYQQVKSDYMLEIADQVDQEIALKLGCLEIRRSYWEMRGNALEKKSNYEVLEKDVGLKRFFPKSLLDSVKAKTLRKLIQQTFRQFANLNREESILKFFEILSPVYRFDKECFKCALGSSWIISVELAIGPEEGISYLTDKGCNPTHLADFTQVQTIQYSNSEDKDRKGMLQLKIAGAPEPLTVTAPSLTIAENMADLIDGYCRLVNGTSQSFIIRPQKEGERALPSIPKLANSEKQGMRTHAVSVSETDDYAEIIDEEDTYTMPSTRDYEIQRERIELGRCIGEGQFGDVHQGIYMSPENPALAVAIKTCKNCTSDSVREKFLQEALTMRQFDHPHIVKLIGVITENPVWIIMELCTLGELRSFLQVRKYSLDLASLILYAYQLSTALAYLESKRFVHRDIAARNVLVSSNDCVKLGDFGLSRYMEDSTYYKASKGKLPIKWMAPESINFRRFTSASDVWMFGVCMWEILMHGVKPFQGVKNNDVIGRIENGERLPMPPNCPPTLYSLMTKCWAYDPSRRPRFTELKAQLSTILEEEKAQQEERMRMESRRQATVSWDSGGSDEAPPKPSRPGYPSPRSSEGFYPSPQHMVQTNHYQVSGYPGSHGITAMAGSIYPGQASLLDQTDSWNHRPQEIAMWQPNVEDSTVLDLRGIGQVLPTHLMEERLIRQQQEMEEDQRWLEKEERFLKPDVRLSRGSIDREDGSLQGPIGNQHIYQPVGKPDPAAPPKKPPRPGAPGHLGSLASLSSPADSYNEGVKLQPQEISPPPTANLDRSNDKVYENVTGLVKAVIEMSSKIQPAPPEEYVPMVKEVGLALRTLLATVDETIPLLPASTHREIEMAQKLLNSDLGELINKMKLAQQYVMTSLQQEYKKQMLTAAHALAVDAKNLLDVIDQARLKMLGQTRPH
Chain of Follistatin (Homo sapiens) (P19883 whole entry, looked up): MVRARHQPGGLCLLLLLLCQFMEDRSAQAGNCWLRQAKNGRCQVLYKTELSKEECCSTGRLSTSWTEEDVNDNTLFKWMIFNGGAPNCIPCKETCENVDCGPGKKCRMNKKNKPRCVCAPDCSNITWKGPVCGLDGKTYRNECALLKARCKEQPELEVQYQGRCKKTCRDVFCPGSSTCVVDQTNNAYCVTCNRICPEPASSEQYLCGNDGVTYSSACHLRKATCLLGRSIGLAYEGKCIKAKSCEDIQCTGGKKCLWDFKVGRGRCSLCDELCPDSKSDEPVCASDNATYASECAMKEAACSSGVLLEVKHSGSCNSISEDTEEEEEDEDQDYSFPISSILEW
Chain of Albumin (Bos taurus) (P02769 whole entry, looked up): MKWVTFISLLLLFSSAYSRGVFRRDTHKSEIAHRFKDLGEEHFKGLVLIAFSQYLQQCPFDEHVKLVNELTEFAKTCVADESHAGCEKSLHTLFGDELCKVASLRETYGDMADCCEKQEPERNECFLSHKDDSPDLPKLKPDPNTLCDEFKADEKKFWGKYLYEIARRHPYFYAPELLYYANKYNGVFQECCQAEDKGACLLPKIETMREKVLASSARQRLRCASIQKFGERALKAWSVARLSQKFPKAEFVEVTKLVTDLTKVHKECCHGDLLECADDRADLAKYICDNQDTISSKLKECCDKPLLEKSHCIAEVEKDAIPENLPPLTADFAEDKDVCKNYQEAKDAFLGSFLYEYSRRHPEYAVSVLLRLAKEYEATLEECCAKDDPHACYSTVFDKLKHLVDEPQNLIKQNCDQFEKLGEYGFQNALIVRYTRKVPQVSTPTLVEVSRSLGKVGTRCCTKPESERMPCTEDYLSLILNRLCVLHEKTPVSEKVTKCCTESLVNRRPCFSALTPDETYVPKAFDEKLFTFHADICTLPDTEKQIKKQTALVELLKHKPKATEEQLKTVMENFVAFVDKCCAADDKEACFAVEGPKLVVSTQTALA
Chain of Fibroblast growth factor 2 (Homo sapiens) (P09038 whole entry, looked up): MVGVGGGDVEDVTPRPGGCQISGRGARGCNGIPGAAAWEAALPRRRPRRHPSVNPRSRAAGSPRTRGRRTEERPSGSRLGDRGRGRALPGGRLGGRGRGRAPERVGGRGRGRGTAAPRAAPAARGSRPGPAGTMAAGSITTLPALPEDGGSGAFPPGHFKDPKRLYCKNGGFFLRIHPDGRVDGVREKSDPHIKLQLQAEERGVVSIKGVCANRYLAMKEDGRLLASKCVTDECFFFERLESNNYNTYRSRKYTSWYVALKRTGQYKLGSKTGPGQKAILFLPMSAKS
Chain of Concanavalin-A (Canavalia ensiformis) (P02866 whole entry, looked up): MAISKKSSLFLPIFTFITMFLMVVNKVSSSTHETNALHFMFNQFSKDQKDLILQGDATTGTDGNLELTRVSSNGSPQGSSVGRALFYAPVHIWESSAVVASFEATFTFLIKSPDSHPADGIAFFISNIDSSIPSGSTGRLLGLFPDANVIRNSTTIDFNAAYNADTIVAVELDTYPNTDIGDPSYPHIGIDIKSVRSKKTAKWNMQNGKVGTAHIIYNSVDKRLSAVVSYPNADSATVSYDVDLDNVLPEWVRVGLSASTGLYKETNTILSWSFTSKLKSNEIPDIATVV
Chain of Luciferin 4-monooxygenase (Photinus pyralis) (P08659 whole entry, looked up): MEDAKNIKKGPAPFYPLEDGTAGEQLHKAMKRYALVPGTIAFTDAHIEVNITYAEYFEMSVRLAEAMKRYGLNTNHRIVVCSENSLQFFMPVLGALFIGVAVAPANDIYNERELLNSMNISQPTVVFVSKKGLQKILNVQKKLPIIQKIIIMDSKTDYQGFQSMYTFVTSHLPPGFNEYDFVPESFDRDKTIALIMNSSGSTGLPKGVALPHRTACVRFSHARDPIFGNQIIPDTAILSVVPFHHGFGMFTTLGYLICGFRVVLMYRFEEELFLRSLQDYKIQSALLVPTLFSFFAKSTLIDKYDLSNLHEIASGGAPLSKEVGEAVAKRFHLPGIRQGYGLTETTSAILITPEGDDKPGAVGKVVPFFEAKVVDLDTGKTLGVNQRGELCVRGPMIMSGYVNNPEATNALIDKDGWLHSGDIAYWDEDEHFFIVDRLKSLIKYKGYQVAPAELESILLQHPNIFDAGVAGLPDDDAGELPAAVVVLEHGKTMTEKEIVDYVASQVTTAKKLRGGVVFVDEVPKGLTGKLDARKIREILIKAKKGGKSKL

In the case of `CN1C(=O)C2C=CC(C(O)c3cccs3)N(N(c3ccccc3)c3ccccc3)C2C1=O` (stereo not given), the composite z-score was 0.994 in test [1]; 0.17 in test [3]; -0.0037 in test [4]; 0.714 in [5]; 1.69 in [6]; 0.518 in test [7]. The composite z-score in [8] was 1.02; in test [9], -0.362; in test [10] it was 0.644; in test [11], 2.34; in [12] it was 1.08; in [13], 0.663. Moreover, the composite z-score in test [14] is 0.954; in test [15], 0.569; in test [16], -0.469; in test [18], 0.169; in test [19], 1.06. Further, the composite Z-score in test [2] was 0.343 (inactive). The z-score in [17] is 0.7; in [20] it was -0.697 (inactive).

Regarding `COc1ccc(C#Cc2ccc3c(c2)[C@]2(C(=O)N3)[C@H](c3ccccc3OCCO)N3[C@H](c4ccccc4)[C@H](c4ccccc4)OC(=O)[C@H]3[C@@H]2C(=O)NC[C@H](O)c2ccccc2)cc1`, the composite z-score in [1] was 0.579; in test [3], 0.11; in test [4], -0.0942; in [5] it was 0.373; in test [6] it was 1.98; in test [7], 0.359. Further, the composite z-score in test [8] was 1.32; in test [9] it was -0.0767; in test [10], 1.07; in test [11] it was 1.05; in test [12], 1.14; in test [13], 1.31. The composite z-score in [14] was found to be 0.848; in test [15], 1.27; in [16], 1.62; in test [18] it was 1.06; in [19], 0.319. In test [2], the composite Z-score is -0.419 (inactive). The z-score in [17] was -1.25; in test [20], 0.412 (inactive).

As for `COC(=O)[C@]1(Cc2ccccc2CN=[N+]=[N-])N=C(c2ccc(OCCCO)cc2)O[C@@H]1c1ccccc1N=[N+]=[N-]`, the composite z-score in test [1] is -0.427; in test [3], 0.0026; in test [4] it was 0.015; in [5] it was 0.518; in test [6] it was 0.999; in [7], 1.47. The composite z-score in test [8] amounted to 0.163; in [9] it was 0.62; in test [10], 0.91; in test [11], 1.29; in test [12], 0.833; in test [13], 0.499. In addition, the composite z-score in test [14] was -0.0222; in test [15], 1.15; in test [16], 0.802; in [18], -0.251; in test [19], 0.425. The composite Z-score in [2] was -0.741 (inactive). Moreover, the z-score in [17] is -0.453; in [20] it was -3.31 (inactive).

For the compound `[N-]=[N+]=NCc1ccccc1[C@H]1OC(c2ccc(OCCCO)cc2)=N[C@@]1(CCS(=O)(=O)c1ccccc1)C(=O)O`, the composite z-score in test [1] was 0.952; in test [3], 0.212; in test [4], -0.118; in test [5] it was 0.754; in test [6] it was 2.12; in test [7], 0.0621. Further, the composite z-score in test [8] is 0.367; in test [9], -0.692; in test [10], 0.399; in test [11], 0.583; in test [12] it was 0.667; in test [13], 0.476. For the same compound, the composite z-score in [14] was 1.03; in test [15], 0.0192; in test [16], -0.119; in test [18], -0.182; in test [19], 0.169. The composite Z-score in test [2] was 0.177 (inactive). Besides, the z-score in test [17] was -0.959; in [20], -6.31 (inactive).

For `CCOC(=O)C1=C[C@@H](C(C)(C)C)N(S(=O)(=O)c2ccc(C)cc2)[C@H]1c1ccc(OC)cc1`, the composite z-score is 0.847 in test [1]; 0.116 in test [3]; -0.0956 in test [4]; 0.392 in [5]; 1.8 in test [6]; 0.315 in test [7]. In addition, the composite z-score in test [8] turned out to be 1.3; in [9], 0.209; in [10] it was 1.14; in test [11] it was 0.772; in test [12], 1.22; in test [13] it was 1.62. Also, the composite z-score in test [14] is 1.02; in test [15], 0.688; in [16], 0.387; in [18], 0.554; in test [19], 0.782. For the same compound, in test [2], the composite Z-score was -0.244 (inactive). In addition, the z-score is 2.61 in test [17] and 1.95 (inactive) in [20].

For `C=CCOC(=O)[C@H]1[C@@H]2C(=O)O[C@@H](c3ccccc3)[C@@H](c3ccccc3)N2[C@@H](c2ccc(OCCOC(=O)[C@H]3C[C@H]4C(=O)NCC(=O)N4[C@H]3c3ccc(O)cc3)cc2)[C@]12C(=O)Nc1ccccc12`, the composite z-score in [1] was -0.501; in [3] it was 0.948; in [4] it was -0.0631; in test [5] it was 0.6; in [6], 1.67; in [7], 0.96. Moreover, the composite z-score is 1.29 in [8]; 0.815 in test [9]; 1.18 in test [10]; 1.46 in test [11]; 1.22 in test [12]; 0.402 in test [13]. Further, the composite z-score in [14] stood at 0.961; in test [15], 1.44; in test [16] it was 1.46; in test [18] it was 1.26; in [19], 0.543. For the same compound, in test [2], the composite Z-score was 1.19 (inactive). The values for the z-score in test [17] and in [20] were -1.62 and 0.207 (inactive), respectively.
